# Assay outcomes from PubChem BioAssay.
# GLP-1R agonist = activates the human GLP-1 receptor | Potency, µM (series often up to 45.6 µM), usual class: activators | HEK293 GLP-1R CRE-luciferase, luminescence, 4-6 h; cells express a hypersensitive GLP-1R form | 0.007% of 380,000 active | P43220
# Target sequence (P43220 whole entry, looked up): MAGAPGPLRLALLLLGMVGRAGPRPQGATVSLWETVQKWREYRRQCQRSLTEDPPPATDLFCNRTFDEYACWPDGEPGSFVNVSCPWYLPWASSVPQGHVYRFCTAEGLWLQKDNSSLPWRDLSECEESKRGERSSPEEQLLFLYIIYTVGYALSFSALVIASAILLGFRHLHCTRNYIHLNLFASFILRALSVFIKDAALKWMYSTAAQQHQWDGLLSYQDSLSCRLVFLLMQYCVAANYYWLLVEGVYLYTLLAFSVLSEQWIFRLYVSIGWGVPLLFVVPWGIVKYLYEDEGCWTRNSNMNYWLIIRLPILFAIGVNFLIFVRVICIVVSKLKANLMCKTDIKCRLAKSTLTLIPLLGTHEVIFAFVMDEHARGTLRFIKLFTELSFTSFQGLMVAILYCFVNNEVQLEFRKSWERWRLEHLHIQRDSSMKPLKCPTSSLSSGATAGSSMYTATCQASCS
# HEK293 tox = cytotoxic in the GLP-1 receptor inverse agonist counter-screen; AID 624418; Potency, µM (series often up to 38.3 µM), most hits filed as inhibitors; HEK293 cAMP-luciferase reporter cells, luminescence, 24 h; 0.13% of 410,000 active;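 note: loss of luciferase light is scored as toxicity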
#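 MLSMR compounds, 24 hr on cells at 37 deg C/5% CO2; luminescence after luciferase reagent (12 min RT). Inhibition counted as the undesired cytotoxic outcome.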
# PTHR1 ag = activates the human parathyroid hormone receptor PTHR1; HEK293 GP2 PTHR1 cells, GloSensor cAMP luminescence, 1 h; 0.075% of 410,000 active; Potency, µM (doses to about 115 µM), hits mostly activators; AID 743266; Q03431; note: nearly all actives have a fitted effect of over 55% in size
#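 HEK-293-derived GP2 cells expressing PTHR1 and a GloSensor cAMP reporter, 3,000/well, plated overnight, given luciferin plus IBMX (each 0.5 mM as added) for 1 h at 37 °C, then compound for 1 h at 37 °C. Luminescence was read after 15 min at room temperature.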
# GLP1R inv ag = inverse agonists of human GLP-1 receptor. 1.6% of 410,000 active. HEK293 GLP-1R CRE-luciferase, luminescence, 24 h; GLP-1R form is constitutively active. P43220. AID 624417. Potency, µM (titrated, usually from 38.3 µM), usual class: inhibitors; note: nearly all actives have a fitted effect of over 55% in size
#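 Constitutively active GLP-1R drives a cAMP-responsive luciferase in stably transfected HEK293 cells; test compounds are added after overnight (12 h) attachment and left 24 hr, and signal loss in luminescence marks inhibition.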
# Numbers stand for hits; 0 = inactive; ? = inconclusive; - = no result shown; [ ] = another dose, or the depositor's remark. Rows were chosen to be rich in hits. Some 1.7% of all compounds tested hit in one or more screens of this group. Calls come from the whole dose curve; as a rule, active = well fitted curve in the direction sought with a large enough effect; inconclusive = small, poorly fitted or top-dose-only effect, or another doubt; inactive = no such curve, though single readings can be large; an effect the other way counts as inactive or inconclusive.
SMILES,GLP-1R agonist,HEK293 tox,PTHR1 ag,GLP1R inv ag
CCOC(=O)c1cccc(Nc2c3c(nc4ccccc24)CCC3)c1,-,10µM,0,?
COc1ccccc1NS(=O)(=O)c1cc(NC(=O)CCC(=O)c2cccs2)ccc1Cl,0,0,0,?
CCN(CC)CCCNC(=O)c1nn(-c2ccc(OC)c(Cl)c2)c(=O)c2c1c1ccccc1n2C,-,0,0,0
O=C1SC(SCc2ccccc2)=N/C1=C\c1ccco1,0,0,0.32µM,0
COc1cc(OC)cc(C(=O)Nc2ccc(S(=O)(=O)N3CCCCC3c3cccnc3)cc2)c1 (configuration not stated),-,?,0,7.08µM
COc1ccccc1NS(=O)(=O)c1cccc(NC(=O)Nc2ccccc2)c1,0,?,0,5.6µM
NC(Cc1ccc(C(F)(F)F)cc1)c1csc(NC(=O)Nc2ccccc2Cc2ccccc2)n1 (configuration not stated),0,?,0,?
CC#CCC(C)[C@H](O)/C=C/C1[C@H](O)C[C@@H]2C/C(=C\CCCC(=O)O)C[C@H]12 (some centres not stated),0,-,-,-
COc1ccc(C=O)cc1Cn1ccnc1,0,0,0,0
CCc1nc2ccc(C(=O)N3CCN(S(=O)(=O)CC)CC3)cn2c1N(CC)Cc1cccc(Br)c1,0,0,0,0
Cc1cc(NC2CCCCC2)nc(NCc2ccccc2)n1,0,?,0,10µM
COc1ccccc1NC(=S)NC1CCCCCCCCCCC1,0,0.5µM,0,?
OCCNc1nc(Nc2ccc(Br)cc2)nc2ccccc12,0,0,0,2µM
OCCCn1c(-c2ccccc2)csc1=Nc1ccccc1,0,0,0,11.2µM
C[C@@H]1CN([C@H](C)CO)C(=O)Cc2cc(NS(=O)(=O)c3ccc(F)cc3)ccc2O[C@H]1CN(C)Cc1ccc(C(=O)O)cc1,0,0,0,0
CCOc1ccc(Nc2nc(C)c(NC(=O)c3cccc(OC)c3)c(Nc3ccc(OCC)cc3)n2)cc1,0,0,0,?
COC(=O)c1c(C)oc(C)c1S(=O)(=O)NCc1ccco1,0,0,0,0
CCN(CCCNc1ncnc2nc[nH]c12)c1cccc(C)c1,0,0,0,0
COc1ccc(OC)c(CN2CCN(C(=O)c3ccc(F)cc3)CC2)c1,0,0,0,0
CCCCCC(=O)N1C[C@H](O)[C@@H](n2cc(-c3ccc(F)cc3)nn2)C[C@@H]1c1ccccc1,0,0,0,0
COc1ccc(SC[C@H](C)CN2CC[C@H](NC(=O)OCc3ccccc3)CCC2=O)cc1,0,0,0,10µM
CCOc1ccc(OCCOCCN2CCc3ccccc3C2)cc1,0,0,0,0
c1ccc(C(c2ccccc2)N2CCN(Cc3nnnn3C3CCCC3)CC2)cc1,0,0,0,7.9µM
COc1cc(OC)nc(-n2ncc(Br)c(Br)c2=O)n1,0,3.2µM,0,?
Oc1cccc(/C=N/NC(=S)NCCN2CCOCC2)c1O,0,0,0,0
SMILES,GLP-1R agonist,HEK293 tox,PTHR1 ag,GLP1R inv ag
CC1(C)O[C@@H]2C[C@H]3[C@@H]4CCC5=CC(=O)C=C[C@]5(C)[C@H]4C(O)C[C@]3(C)[C@]2(C(=O)CO)O1 (some centres not stated),0,-,-,-
Cc1ccc(CCNC(=O)c2ccc(CS(=O)(=O)c3ccc(Br)cc3)o2)cc1,-,0,0,0
O=C(COC(=O)c1ccccc1-n1cnnn1)c1ccc(F)cc1,0,0,0,0
O=C(CN(Cc1ccccc1)S(=O)(=O)c1ccccc1)N/N=C/c1ccc2c(c1)OCO2,0,?,0,0
CC1=CC(C)(C)N2C(=O)C3(N=C(N)NC(Nc4ccccc4)=N3)c3cc(C)cc1c32 (configuration not stated),0,?,0,3.5µM
Cc1ccc(C(=O)Nc2nc(C(C)(C)C)cs2)s1,0,0,0,?
Cc1ccc(-c2nc(CS(=O)(=O)CC(=O)NCCCN(Cc3ccccc3)C(C)C)c(C)o2)cc1,0,?,0,4.5µM
Cc1csc2nc(COc3ccccc3NC(=O)c3ccccc3Cl)cc(=O)n12,0,0,0,0
Cc1ccc(Nc2nc(NCc3ccco3)c3ccccc3n2)cc1,0,?,0,2.5µM
O=C1CCC([N+](=O)[O-])C(C2CC=CCC2)N1 (configuration not stated),0,0,0,0
CC(C)NC(=O)Nc1ccc2c(c1)C(=O)N([C@@H](C)CO)C[C@@H](C)[C@H](CN(C)Cc1ccccc1)OCCCC[C@H](C)O2,0,0,0,0
CC(=O)c1ccc(N2C(=O)N(Cc3cccc(C(F)(F)F)c3)c3ccccc3S2(=O)=O)cc1,0,0,0,10µM
CN1C(=O)Cc2cc(S(=O)(=O)CCC(=O)N3CCN(c4ccc(Cl)cc4)CC3)ccc21,-,0,0,0
Nc1nc(SCc2ccccc2)c2ncn(Cc3ccccc3)c2n1,0,0,0,7.9µM
CN(CCOc1ccc(Cl)cc1)C(=O)c1cccc(S(=O)(=O)N2CCN(c3ccc(F)cc3)CC2)c1,0,0,0,3.98µM
O=C(NNC1=C(C(=O)C(F)(F)F)CCC1)c1ccc(Cl)cc1,0,0,0,0
O=C(NC1CCCCC1)c1n[nH]c2c1CCCCC2,0,0,0,2.51µM
Cc1ccc(-c2cc(C(F)F)n3ncc(C(=O)N4CCN(c5ccccn5)CC4)c3n2)cc1,0,0,0,6.3µM
Oc1ccccc1/C=N/NC(=S)NC1CC2CC1C1C=CCC21 (configuration not stated),0,4.5µM,0,?
c1coc(CNc2nc(N3CCCCC3)nc3ccccc23)c1,0,?,0,?
Cc1c(O)ccc2c(CN3CCN(C/C=C/c4ccccc4)CC3)cc(=O)oc12,0,0,0,3.55µM
Cc1nc(N2CCCCC2)c2c(C)c(C(=O)Nc3cccc(C(F)(F)F)c3)sc2n1,0,0,0,?
COC(=O)C(Nc1ccccc1Cl)(c1cc(C)c(O)c(C)c1)C(F)(F)F (configuration not stated),0,?,0,4.5µM
COc1ccccc1NS(=O)(=O)c1ccc(C)c(NC(=O)NC2CCCCC2)c1,0,0,0,11µM
COc1cc(C=O)ccc1OCCCOc1ccccc1C(=O)O,0,0,0,2.24µM
Cc1ccc(S(=O)(=O)N(CC(=O)NCCc2ccc(Cl)cc2)c2ccccc2C)cc1,-,0,0,?
O=C(CN(Cc1ccc(Cl)c(Cl)c1)S(=O)(=O)c1ccccc1)N/N=C\c1ccc2c(c1)OCO2,0,0,0,2.2µM
O=C(CCC(=O)N1CCN(c2ccc(Cl)c(Cl)c2)CC1)c1ccccc1,0,0,0,11µM
Cc1oc(-c2ccc(C(=O)NCCC(C)C)cc2)nc1CN1CCc2ccccc21,0,0,0,?
C=C(C)COc1ccc(-c2nc(N)nc(C(F)(F)F)c2-c2ccc(OC)cc2)c(O)c1,0,0,0,?
